# Measurements taken from PubChem BioAssay.
# Calls of active or inactive are those of the source.
# Experiments:
# [1] = test system: Plasmodium falciparum Sir2 (PF13_0152, Sir2A); assay: pfSir2 binders on small-molecule microarrays, primary screen, biochemical, small-molecule microarray, 635 nm fluorescence (AID 1098); conditions: small-molecule microarray binding, fluorescence 635 nm; higher = more signal;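 note: score merges spot fluorescence intensity with its signal-to-noise ratio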
# [2] = small-molecule microarray binders of probe aDKK1, primary screen, biochemical, biotinylated probe, 635/667 nm fluorescence (AID 1099); conditions: higher = more signal;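 note: score merges 667nm spot fluorescence with signal to noise across triplicate slides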
# [3] = small-molecule microarray binders of probe aCHRDL2, primary screen, biochemical, biotinylated probe, 635/667 nm fluorescence (AID 1100); conditions: higher = more signal
# [4] = splicing luciferase reporter signal modulators, primary screen, spliceosome inhibition project, cell-based, HEK293, splice +/- reporter (AID 1101); conditions: luminescence, 24 h, higher = more signal, called active from +8 up or from −8 down;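 note: HEK293 cells carrying a splicing-competent luciferase reporter gene; test concentration not given here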
# [5] = molecular target: Fibroblast growth factor 10 (Homo sapiens) (UniProt O15520); assay: FGF10 binders on small-molecule microarrays, primary screen, biochemical, small-molecule microarray, 635 nm fluorescence (AID 1102); conditions: FGF10 binding, fluorescence 635 nm, higher = more signal
# Chain of Fibroblast growth factor 10 (Homo sapiens) (O15520 whole entry, looked up): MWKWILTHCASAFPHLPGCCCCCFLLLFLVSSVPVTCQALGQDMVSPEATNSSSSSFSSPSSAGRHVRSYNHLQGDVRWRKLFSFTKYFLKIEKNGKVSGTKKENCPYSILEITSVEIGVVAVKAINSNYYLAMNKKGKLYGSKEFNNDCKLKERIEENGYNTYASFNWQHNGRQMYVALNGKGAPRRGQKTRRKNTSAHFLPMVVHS
# [6] = test system: glycogen synthase kinase-3 (GSK3A per assay name; protocol says GSK3B); assay: GSK3 binders on small-molecule microarrays, primary screen, biochemical, small-molecule microarray, 635 nm fluorescence, GSK3A (AID 1103); conditions: small-molecule microarray binding, fluorescence 635 nm; higher = more signal; note: the record names both GSK3A and GSK3B
# [7] = molecular target: Epidermal growth factor receptor (Homo sapiens) (UniProt P00533); assay: EGFR binders on small-molecule microarrays, primary screen, biochemical, small-molecule microarray, 635 nm fluorescence (AID 1104); conditions: EGFR binding, higher = more signal;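 note: score merges 667 nm emission intensity with spot signal to noise over triplicate slides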
# Chain of Epidermal growth factor receptor (Homo sapiens) (P00533 whole entry, looked up): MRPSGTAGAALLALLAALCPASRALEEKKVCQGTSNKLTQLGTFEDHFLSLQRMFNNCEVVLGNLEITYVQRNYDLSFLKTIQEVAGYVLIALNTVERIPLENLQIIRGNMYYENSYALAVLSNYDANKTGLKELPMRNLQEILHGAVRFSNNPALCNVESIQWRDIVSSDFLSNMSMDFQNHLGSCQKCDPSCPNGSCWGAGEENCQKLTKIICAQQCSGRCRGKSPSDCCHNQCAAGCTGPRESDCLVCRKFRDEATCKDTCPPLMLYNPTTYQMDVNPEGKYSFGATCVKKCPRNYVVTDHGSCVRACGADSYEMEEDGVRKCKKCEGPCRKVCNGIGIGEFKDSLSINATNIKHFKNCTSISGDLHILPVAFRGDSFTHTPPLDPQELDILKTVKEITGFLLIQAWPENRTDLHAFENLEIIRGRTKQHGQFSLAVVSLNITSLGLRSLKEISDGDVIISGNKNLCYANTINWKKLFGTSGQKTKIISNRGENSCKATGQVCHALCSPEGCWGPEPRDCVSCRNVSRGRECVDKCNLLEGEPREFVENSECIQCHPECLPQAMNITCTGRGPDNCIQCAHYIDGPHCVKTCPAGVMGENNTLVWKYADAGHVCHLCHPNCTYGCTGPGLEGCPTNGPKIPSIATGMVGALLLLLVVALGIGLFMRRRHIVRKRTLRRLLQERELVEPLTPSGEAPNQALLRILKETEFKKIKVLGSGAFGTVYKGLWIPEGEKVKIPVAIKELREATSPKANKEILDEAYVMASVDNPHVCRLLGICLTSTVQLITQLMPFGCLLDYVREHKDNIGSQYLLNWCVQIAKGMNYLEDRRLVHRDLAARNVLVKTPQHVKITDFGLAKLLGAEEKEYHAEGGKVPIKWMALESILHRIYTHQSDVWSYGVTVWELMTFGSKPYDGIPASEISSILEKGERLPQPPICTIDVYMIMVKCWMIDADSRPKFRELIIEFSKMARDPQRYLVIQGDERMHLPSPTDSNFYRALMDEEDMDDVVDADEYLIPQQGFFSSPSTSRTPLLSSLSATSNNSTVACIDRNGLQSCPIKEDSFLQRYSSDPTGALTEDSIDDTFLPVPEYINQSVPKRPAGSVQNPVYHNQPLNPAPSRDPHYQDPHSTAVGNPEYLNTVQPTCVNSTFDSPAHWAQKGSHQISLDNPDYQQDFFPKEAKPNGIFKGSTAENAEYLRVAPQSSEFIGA
# [8] = molecular target: Follistatin-related protein 3 (Homo sapiens) (UniProt O95633); assay: FSTL3 binders on small-molecule microarrays, primary screen, biochemical, small-molecule microarray, 635 nm fluorescence (AID 1105); conditions: FSTL3 binding, higher = more signal;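 note: score merges emission near 667 nm and signal to noise per printed spot across three slides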
# Chain of Follistatin-related protein 3 (Homo sapiens) (O95633 whole entry, looked up): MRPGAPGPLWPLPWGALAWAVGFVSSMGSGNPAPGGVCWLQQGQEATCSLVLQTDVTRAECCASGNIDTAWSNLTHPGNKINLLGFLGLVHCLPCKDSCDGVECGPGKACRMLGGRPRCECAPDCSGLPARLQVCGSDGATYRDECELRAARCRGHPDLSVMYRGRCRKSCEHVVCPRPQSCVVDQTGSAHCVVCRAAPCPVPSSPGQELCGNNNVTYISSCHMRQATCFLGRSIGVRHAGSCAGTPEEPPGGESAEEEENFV
# [9] = molecular target: Dickkopf-related protein 1 (Homo sapiens) (UniProt O94907); assay: DKK1 binders on small-molecule microarrays, primary screen, biochemical, small-molecule microarray, 635 nm fluorescence scan (AID 1106); conditions: DKK1 binding, higher = more signal;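 note: score merges emission near 667 nm with signal to noise over three replicate slides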
# Chain of Dickkopf-related protein 1 (Homo sapiens) (O94907 whole entry, looked up): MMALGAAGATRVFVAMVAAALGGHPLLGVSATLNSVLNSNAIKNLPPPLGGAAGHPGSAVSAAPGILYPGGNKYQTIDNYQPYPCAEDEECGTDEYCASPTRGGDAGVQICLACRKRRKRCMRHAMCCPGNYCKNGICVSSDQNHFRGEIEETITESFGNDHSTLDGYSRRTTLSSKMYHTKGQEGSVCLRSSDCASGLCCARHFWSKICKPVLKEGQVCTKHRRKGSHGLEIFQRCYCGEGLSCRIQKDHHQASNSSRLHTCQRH
# [10] = test system: Inhibin beta A chain (activin A); assay: INHBA (activin A) binders on microarrays, primary screen, biochemical, small-molecule microarray, 635 nm fluorescence scan (AID 1107); conditions: small-molecule microarray binding, higher = more signal;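 note: mouse activin A protein probed at 4.33 µg/mL on printed slides; score merges bound-protein fluorescence near 667 nm with spot signal-to-noise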
# [11] = test system: Human papillomavirus type 1a protein E7 (residues 44-93); assay: HPV1a E7 fragment binders on microarrays, primary screen, biochemical, small-molecule microarray, residues 44-93, 635 nm fluorescence (AID 1108); conditions: small-molecule microarray binding, fluorescence 635 nm; higher = more signal;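 note: E7 fragment applied at 1 µg/mL in TBST for 1 h at 4 C; score combines spot fluorescence with its signal to noise ratio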
# [12] = modulators of HCV replicon luciferase signal, primary screen, HCV replication inhibitor project, Huh7 cells, luciferase reporter (AID 1109); conditions: 48 h, higher = more signal;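 note: huh7 hepatoma cells harbouring a luciferase neomycin HCV replicon reporter; luciferase luminescence as measure of HCV replicon replication; test concentration not given here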
# [13] = molecular target: Left-right determination factor 2 (Homo sapiens) (UniProt O00292); assay: LEFTY2 binders on small-molecule microarrays, primary screen, biochemical, small-molecule microarray, 635 nm fluorescence scan (AID 1110); conditions: LEFTY2 binding, higher = more signal
# Chain of Left-right determination factor 2 (Homo sapiens) (O00292 whole entry, looked up): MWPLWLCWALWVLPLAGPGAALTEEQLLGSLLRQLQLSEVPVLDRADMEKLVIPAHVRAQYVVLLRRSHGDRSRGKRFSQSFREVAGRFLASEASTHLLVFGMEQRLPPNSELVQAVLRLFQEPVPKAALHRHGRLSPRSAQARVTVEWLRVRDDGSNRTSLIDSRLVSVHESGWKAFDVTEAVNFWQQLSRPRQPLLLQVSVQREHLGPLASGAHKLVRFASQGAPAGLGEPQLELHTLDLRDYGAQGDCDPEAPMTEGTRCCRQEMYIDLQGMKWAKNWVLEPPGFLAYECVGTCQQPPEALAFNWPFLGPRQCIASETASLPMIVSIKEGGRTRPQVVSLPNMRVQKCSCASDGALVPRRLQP
# [14] = molecular target: Calmodulin-1 (Homo sapiens) (UniProt P0DP23); assay: CALM1 binders on microarrays, EGTA buffer, profiling panel, biochemical, small-molecule microarray, Cy5-labelled CALM1 (AID 1111); conditions: Cy5-CALM1 binding fluorescence, higher = more signal;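 note: labelled calmodulin applied in Tris saline Tween buffer holding calcium plus EGTA and DTT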
# [15] = molecular target: Calmodulin-1 (Homo sapiens) (UniProt P0DP23); assay: calcium-bound CALM1 binders on microarrays, profiling panel, artefact control for SMM control-protein annotation, biochemical, small-molecule microarray, Cy5-labelled CALM1, plus calcium (AID 1112); conditions: Cy5-CALM1 binding fluorescence, higher = more signal;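 note: score merges spot fluorescence with signal to noise from triplicate slides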
# [16] = small-molecule microarray binders of probe aWnt5a, primary screen, biochemical, biotinylated probe, 635/667 nm fluorescence (AID 1113); conditions: higher = more signal;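 note: score merges 667 nm fluorescence intensity with signal-to-noise per printed feature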
# [17] = small-molecule microarray binders of probe aShh, primary screen, biochemical, biotinylated probe, 635/667 nm fluorescence (AID 1114); conditions: higher = more signal;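 note: probe is biotin-labelled aShh protein from a stem cell growth factor screen; measures binding of labelled protein to compounds printed on the slide; score merges feature fluorescence at 667 nm with signal-to-noise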
# [18] = small-molecule microarray binders of probe aNog, primary screen, biochemical, biotinylated probe, 635/667 nm fluorescence (AID 1115); conditions: higher = more signal;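 note: probe is biotinylated aNog protein used at 0.15 µg/mL for 1 h at 4 C; z-score combines 667 nm fluorescence of each spot with its signal to noise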
# [19] = molecular target: Torsin-1A-interacting protein 1 (Homo sapiens) (UniProt Q5JTV8); assay: LAP1 binders from COS7 cell lysate, primary screen, small-molecule microarray, 635/667 nm fluorescence (AID 1116); conditions: COS7-hLAP1 lysate binding, 635 nm fluorescence, higher = more signal
# Chain of Torsin-1A-interacting protein 1 (Homo sapiens) (Q5JTV8 whole entry, looked up): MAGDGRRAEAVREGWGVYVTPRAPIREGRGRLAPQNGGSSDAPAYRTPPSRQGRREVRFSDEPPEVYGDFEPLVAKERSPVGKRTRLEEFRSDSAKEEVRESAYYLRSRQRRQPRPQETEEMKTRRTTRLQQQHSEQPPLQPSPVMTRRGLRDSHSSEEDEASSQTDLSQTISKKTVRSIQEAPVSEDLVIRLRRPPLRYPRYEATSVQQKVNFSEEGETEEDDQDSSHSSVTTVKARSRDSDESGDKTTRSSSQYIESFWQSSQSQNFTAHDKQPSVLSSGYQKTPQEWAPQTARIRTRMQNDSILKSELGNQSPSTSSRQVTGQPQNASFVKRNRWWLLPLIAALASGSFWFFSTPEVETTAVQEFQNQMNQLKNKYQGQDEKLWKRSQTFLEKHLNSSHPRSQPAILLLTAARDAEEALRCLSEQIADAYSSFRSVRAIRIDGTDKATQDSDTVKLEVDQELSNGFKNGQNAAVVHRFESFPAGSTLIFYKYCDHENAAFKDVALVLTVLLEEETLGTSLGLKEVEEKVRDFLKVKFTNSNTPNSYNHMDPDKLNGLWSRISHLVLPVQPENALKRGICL
# [20] = molecular target: Alpha-bungarotoxin (Bungarus multicinctus) (UniProt P60615); assay: alpha-bungarotoxin binders on microarray, profiling panel, artefact control for SMM control protein annotation, biochemical, small-molecule microarray, Alexa647 label, 635/667 nm fluorescence (AID 1117); conditions: alpha-BTX-A647 binding fluorescence, higher = more signal
# Chain of Alpha-bungarotoxin (Bungarus multicinctus) (P60615 whole entry, looked up): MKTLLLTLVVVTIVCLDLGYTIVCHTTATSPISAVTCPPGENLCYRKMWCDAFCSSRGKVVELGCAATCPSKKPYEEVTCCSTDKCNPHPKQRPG
Structure (SMILES),composite z-score [1],composite z-score [2],composite z-score [3],z-score [4],composite z-score [5],composite z-score [6],composite z-score [7],composite z-score [8],composite z-score [9],composite z-score [10],composite z-score [11],z-score [12],composite z-score [13],composite z-score [14],composite z-score [15],composite z-score [16],composite z-score [17],composite z-score [18],composite z-score [19],composite z-score [20]
COC(=O)[C@@]1(Cc2ccc(OC)cc2)[C@H]2c3cc(C(=O)N(C)C)n(CCc4ccc(OC)c(Br)c4)c3C[C@H]2CN1C(=O)c1ccccc1,0.843,1.98,1.47,-1.13 (inactive),0.77,1.02,-0.405,1.04,-0.884,0.463,1.33,-2.54,-0.239,2.23,1.54,0.36,2.03,1.19,1.73,1.98
C[C@H]1NC(=O)[C@@H](C)NC(=O)[C@@]23C(=O)N[C@@H](Cc4ccccc4)C2[C@H](C)[C@@]2(C)O[C@H]2C3/C=C/C/C=C\CNC1=O (stereo not given in full),1.66,-0.581,-0.781,-0.697 (inactive),0.14,0.0002,0.0021,0.171,0.422,1.28,-0.569,-0.175,0.182,-0.809,-1.32,-0.0758,-0.221,-0.0684,-0.485,0.393
O=C1O[C@@H](c2ccccc2)[C@@H](c2ccccc2)N2[C@@H](c3ccc(O)cc3)[C@]3(C(=O)Nc4ccccc43)[C@@H](C(=O)N3CCN(c4ncccn4)CC3)[C@H]12,1.13,0.413,0.535,-0.547 (inactive),-0.0898,0.202,-0.366,0.0146,-0.21,-0.437,0.746,-1.91,-0.389,0.874,1.09,-0.105,0.182,0.0486,0.0398,1.16
NC(=O)NCC#Cc1ccc2c(c1)[C@]1(C(=O)N2)[C@H](C(=O)N2CCCCCCC2)[C@H]2C(=O)O[C@H](c3ccccc3)[C@H](c3ccccc3)N2[C@@H]1c1ccccc1OCCO,1.82,2.98,1.66,0.0838 (inactive),1.39,1.38,1.7,1.71,2.26,1.86,1.37,-1.54,1.46,2.99,1.69,1.31,2.38,2.29,5.01,2.63
CCCC=C(CCC)[C@@H](NC(=O)c1ccc(C(F)(F)F)cc1)c1ccccc1,0.658,0.559,0.622,-3.52 (inactive),-0.433,0.662,-0.405,0.0071,-0.446,0.0953,1.17,-1.43,-0.0957,0.815,0.793,0.0094,0.213,0.644,0.432,0.25
C[N+](C)(C)CCCC[C@@H]1NC(=O)[C@H]2C[C@@H](C(=O)NCc3ccc(F)cc3)[C@@H](c3cccc(OCCO)c3)N2C1=O,0.459,0.0243,0.479,-0.178 (inactive),0.988,0.519,0.139,0.954,0.885,-0.7,0.276,0.328,0.503,0.884,0.869,-0.0522,-0.0904,0.0519,1.42,1.15
CCCNC(=O)[C@@H]1c2ccccc2C(=O)N(Cc2cc(F)cc(C(F)(F)F)c2)[C@H]1c1ccc(CO)cc1,1.54,0.792,0.853,-1.26 (inactive),0.926,1.29,0.497,1.35,0.677,1.05,0.0588,-0.901,0.498,1.04,-0.263,0.0079,0.188,-0.154,1.44,1.21
COc1ccc([Si](C)(C)[C@H]2[C@H](CCO)O[C@@]3(C(=O)N(Cc4ccc(N5CCCCC5=O)cc4)c4ccccc43)[C@@H]2C)cc1,1.36,0.175,0.37,1.23 (inactive),0.345,0.642,0.122,0.55,0.236,0.766,0.247,-4.77,0.139,1.49,1.02,-0.116,0.0141,0.338,0.643,1.7
CC[C@@H]1C=C(C(=O)O)[C@H](c2ccccc2)N1S(=O)(=O)c1ccc([N+](=O)[O-])cc1,0.956,-0.255,0.887,-0.812 (inactive),0.0734,1.16,-0.314,0.0657,-0.538,0.781,0.672,-0.661,-0.52,0.354,0.202,-0.0512,-0.138,-0.321,1.41,0.427
CO[C@H]1COC(=O)[C@@H](OCc2ccccc2)C=C[C@H](C)[C@@H](OC)COC(=O)[C@H](OCc2ccccc2)C=C[C@@H]1C,-0.0155,-0.46,-0.984,-1.8 (inactive),0.181,-0.0762,-0.207,0.172,0.123,-0.381,-1.23,0.512,0.348,-2.13,-1.26,-0.147,-0.138,-0.397,-0.144,-0.155
O=C1c2ccccc2[C@@]2(Cc3ccccc3N(CC(F)(F)F)C2=O)[C@H](c2ccc(CO)cc2)N1C1CCCCC1,0.208,0.117,0.0803,-0.189 (inactive),0.982,0.88,0.229,0.95,1.02,0.801,0.796,-0.387,0.542,-0.575,0.017,-0.0192,-0.0977,-0.369,0.415,-0.223
